LASV entry inh: Lassa virus entry inhibition; Potency, µM (series often up to 49.2 µM), actives largely listed as inhibitors; AID 720533; actives 4.1% (n = 18,000); Lassa virus pseudotyped entry inhibition, cell-based qHTS
Marburg entry: Marburg virus entry inhibition. Marburg virus pseudotype entry/binding inhibition, cell-based. Potency, µM (series often up to 49.2 µM), hits mostly inhibitors. actives 6.5% (n = 18,000). AID 720532
A number is an active result; n = inactive; u = inconclusive; x = no result shown; ! = a repeat was not active; [ ] = another dose, or the depositor's remark. Sampled rows, rich in hits. Any-hit rate of the full collection: about 8.6%. Calls come from the whole dose curve; tested in HEK293 cells.

SMILES	LASV entry inh	Marburg entry
CC(=O)OC[C@H]1O[C@H](CC=NOC[C@@H](O)[C@H]2O[C@@H]3OC(C)(C)O[C@H]3[C@@H]2O)C=C[C@H]1OC(C)=O	n[8.59 µM]	u
COc1ccccc1N1CCN(CCCCNC(=O)c2ccc(-c3ccc(C(C)=O)cc3)cc2)CC1	n	u
CN(C)CCOc1ccccc1Cc1ccccc1	n	u
Cc1cc2c(c(-c3cnccn3)c1)OC(CNC(=O)c1cc(Cl)ccc1F)C2 (stereo not drawn)	n	25.1µM
Cc1cc(=O)oc2cc(NC(=O)C(CCCCN)NC(=O)C(CC3CCCCC3)NC(=O)OCC3c4ccccc4-c4ccccc43)ccc12 (stereo not drawn)	n	n
CCOC(=O)[C@@]1([C@@H](NC(=O)OC)c2ccco2)CCCC1=O	n[8.59 µM]	n[8.59 µM]
O=C1C2CC=CCC2C(=O)N1SC(Cl)(Cl)Cl (stereo not drawn)	10µM	u
CCC(C)(C)c1ccc(O)cc1	n	n
C=C(CCN1C=C(C(=O)OCC)C(c2ccccc2)NC1=O)c1ccccc1 (stereo not drawn)	n[8.59 µM]	u
COc1ccc(S(=O)(=O)N(CCO)c2ccccc2CN(C)CC=Cc2ccc(Cl)cc2)cc1	11.2µM	10µM
Cn1ccc2c(-c3ccccc3Cl)cc3c(c21)C1CCC3C1 (stereo not drawn)	n	n
CCNC(=O)[C@@H]1CCCN1C(=O)[C@H](CCCN=C(N)N)NC(=O)[C@H](CC(C)C)NC(=O)[C@@H](Cc1c[nH]c2ccccc12)NC(=O)[C@H](Cc1ccc(O)cc1)NC(=O)[C@H](CO)NC(=O)[C@H](Cc1c[nH]c2ccccc12)NC(=O)[C@H](Cc1cnc[nH]1)NC(=O)[C@@H]1CCC(=O)N1	3.16µM	u
COC1C(O)C(C)O[C@@H](OC2CC[C@@]3(C)C4CC[C@]5(C)C(C6=CC(=O)OC6)CC[C@@]5(O)C4CC[C@@H]3C2)C1O (stereo partly drawn)	0.1µM	0.079µM
COC(=O)CC=C[C@@H](C)[C@@H](C=NO[C@@H](C)c1cn([C@H](CO)Cc2ccccc2)nn1)NS(=O)(=O)c1ccc(C)cc1	x	n[8.59 µM]
Cc1cccc(CN2CCN([C@@H]3C[S+](=O)([O-])N[C@@H]3COCc3ccccc3)CC2)c1	n	n
CCCCCC(=O)N1C[C@@H](O)[C@H](n2cc(COC(=O)c3ccccc3)nn2)C[C@H]1c1ccccc1	n	n
Clc1cccc(Nc2nnc(-c3ccccc3)c3ccccc23)c1	3.5µM	7.1µM!
C=CCOC(=O)N[C@H](c1ccc(-c2ccccc2)cc1)[C@H](C)C=CCC(=O)OC	x	n[8.59 µM]
CN(C)CC/C=C1/c2ccccc2COc2ccc(CC(=O)O)cc21	n	n
Cc1ccc(C#C[C@@H]2C=C[C@H](Oc3ccc4c(c3)OCO4)[C@@H](CO)O2)c(C)c1	n[8.59 µM]	n[8.59 µM]
Fc1ccc(C(OCCN2CCN(CCCc3ccccc3)CC2)c2ccc(F)cc2)cc1	14.1µM!	7.94µM
N[C@H](C(=O)O)[C@H](O)C(=O)O	u	14µM!
O=C1[C@H]2[C@@H]3[C@@H](O)[C@H](O)CC(=NOCc4ccccc4)[C@@H]3CC[C@H]2C(=O)N1c1ccc(F)cc1F	n[8.59 µM]	n[8.59 µM]
CC1CC2CCC(O2)C(C)C(=O)OC(C)CC2CCC(O2)C(C)C(=O)OC(C)CC2CCC(O2)C(C)C(=O)OC(C)CC2CCC(O2)C(C)C(=O)O1 (stereo not drawn)	1µM	5.01µM
COC(=O)C1=C(C(=O)OC)[C@@H]2Nc3ccccc3[C@@]23C[C@@H](C(=O)OC)N(C(=O)Nc2ccc(C(F)(F)F)cc2)C3=N1	n[8.59 µM]	n[8.59 µM]
SMILES	LASV entry inh	Marburg entry
O=C1CCCC2=C1[C@H]1O[C@](CCCCN3C(=O)c4ccccc4C3=O)(Cc3c1ccc1ccccc31)O2	n[8.59 µM]	n[8.59 µM]
CCC[C@H]1CN(c2ccc(Br)cc2)C(=O)[C@H]1CC(=O)Nc1ccccc1	n	u
CCCCCCN1C[C@@H](O)[C@H](n2cc(-c3ccc(F)cc3)nn2)C[C@H]1c1ccc(C)cc1	n	u
COC(=O)C1=C(C)N(Cc2ccccc2)C(=NCCc2c[nH]c3ccccc23)NC1c1ccc(Br)cc1 (stereo not drawn)	n[8.59 µM]	u
CO/N=C(\C(=O)N[C@@H]1C(=O)N2C(C(=O)[O-])=C(C[n+]3ccc(N)n3CCO)CS[C@H]12)c1csc(N)n1	n	n
CN1C/C(=C/c2ccc(B(O)O)cc2)C(=O)/C(=C/c2ccc(B(O)O)cc2)C1	13µM	6.3µM
COCCOC(=O)C1=C(C)NC(C)=C(C(=O)OC(C)C)[C@H]1c1cccc([N+](=O)[O-])c1	n	n
O=C1CCc2ccc(OCCCCN3CCN(c4cccc(Cl)c4Cl)CC3)cc2N1	u	n
CCN(CC)CCOC(=O)C(Cc1cccc2ccccc12)CC1CCCO1 (stereo not drawn)	u	10µM
CC(C)(C)c1cc(C=C(C#N)C#N)cc(C(C)(C)C)c1O	25.1µM	2.82µM
O=C1C(SCCO)=C(SCCO)C(=O)c2ccccc21	8.91µM	3.55µM
Cc1oc(-c2ccccc2NC(=O)C2CCC2)nc1CNC(=O)c1ccccn1	n	n
C=CCN=C1NC(c2cccc(C(F)(F)F)c2)C(C(=O)OC)=C(C)N1CC (stereo not drawn)	n[8.59 µM]	n[8.59 µM]
COC(=O)C1=C(C)N(Cc2ccccc2)C(=S)NC1c1cccc(F)c1 (stereo not drawn)	n[8.59 µM]	n[8.59 µM]
CC[C@H]1OC(=O)[C@H](C)C(=O)[C@H](C)[C@@H](O[C@@H]2O[C@H](C)C[C@H](N(C)C)[C@H]2O)[C@](C)(OC)C[C@@H](C)C(=O)[C@H](C)[C@H]2N(CCCCn3cnc(-c4cccnc4)c3)C(=O)O[C@]12C	n	n
COc1ccc([C@]23Cc4ccccc4[C@H](O2)c2c(cc(-c4ccccc4)oc2=O)O3)cc1	n[8.59 µM]	n[8.59 µM]
COC(=O)CC=C1c2ccc3c(c2[C@@H](OC)[C@@H]1C)OCO3	n[8.59 µM]	n[8.59 µM]
COc1cc2c(cc1O)-c1c(O)c(OC)cc3c1[C@H](C2)N(C)CC3	n	n
O=C(NCC1Cc2cccc(-c3ncccn3)c2O1)c1cccc(-c2ccccc2F)c1 (stereo not drawn)	n	n
C[C@@H]1O[C@H](O[C@H]2C[C@@H](O)[C@@]3(CO)[C@H]4[C@@H](O)C[C@]5(C)[C@@H](C6=CC(=O)OC6)CC[C@]5(O)[C@H]4CC[C@]3(O)C2)[C@@H](O)[C@H](O)[C@@H]1O	3.16µM	u
CC(C)OC(=O)[C@H](C)NC(=O)N1CCc2nc(-c3ccccc3)c3c(c2C1)CO[C@@H](C)C3	n[8.59 µM]	n[8.59 µM]
O=C(O)Cc1ccccc1Oc1ccc(Cl)cc1Cl	n	n
CCCCCCCCOC(=O)c1ccccc1C(=O)OCCCCCCCC	n	n
CC(C)(C)c1cc(O)ccc1O	14.1µM!	12.6µM!
CCC(=O)c1ccc2c(c1)N(CCCN1CCN(CCO)CC1)c1ccccc1S2	14µM	10µM
SMILES	LASV entry inh	Marburg entry
c1ccc2sc(-c3cc4c(c(OC5CCOC5)c3)OCCN(Cc3cccn3-c3nccs3)C4)nc2c1 (stereo not drawn)	n	0.355µM
CC(=O)Nc1c(N)[nH]c(=O)n(C)c1=O	n	n
COC(=O)c1cc(CNC(=O)c2cccc(F)c2)cc(NC(=O)c2ccccc2OC)c1	u	141µM
O=C(Nc1ccc(Cl)cc1)Nc1ccc(Cl)c(Cl)c1	12.6µM	14.1µM
CC(C)c1ccc(-c2cc(-c3cn[nH]c3-c3ccccn3)ccn2)cc1	n	n
CCN1C(=NCCCCO)NC(c2cccc(C(F)(F)F)c2)C(C(=O)OC)=C1C (stereo not drawn)	n[8.59 µM]	n[8.59 µM]
O=S(=O)(O)c1cc(N=C=S)ccc1/C=C/c1ccc(N=C=S)cc1S(=O)(=O)O	n	n
COc1ccc(CCN2CCC(Nc3nc4ccccc4n3Cc3ccc(F)cc3)CC2)cc1	31.6µM!	3.98µM
CCN1C(=O)[C@@H]2[C@H]3[C@H](O)[C@H](O)CC(=NO[C@@H](C)c4cc(-c5c(C)cc(C)cc5C)no4)[C@@H]3CC[C@H]2C1=O	n[8.59 µM]	n[8.59 µM]
CN(C)CC/C=C1\c2ccccc2Sc2ccc(Cl)cc21	28.2µM!	11.2µM!
O=C1C2=C(C(=O)c3ccccc31)[C@H]1O[C@](c3ccsc3)(Cc3c1ccc1ccccc31)O2	n[8.59 µM]	n[8.59 µM]
CCOC(=O)OC[C@H]1O[C@H](C#Cc2ccc(F)cc2F)C=C[C@H]1OC(=O)OCC	n[8.59 µM]	n[8.59 µM]
